HCV inh: inhibitors of hepatitis C virus infection. Huh7.5.1 HCVcc-Cre infection, luciferase reporter, 44 h. Potency, µM (highest dose often 41.8 µM), most hits filed as inhibitors. 340,000 compounds, 3.4% hits. AID 651820; active means well fitted inhibition curve with a large enough effect; inconclusive means small, poorly fitted or top-dose-only effect, or another doubt; inactive means no such curve, though single readings can be large or run the other way
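Cells (1,000/well) were plated 4 h before compound, then infected with HCVcc-Cre virus (~0.5 moi). After 44 h further culture, infection was read as luciferase luminescence following a 15 min substrate incubation at room temperature.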
Vaccinia Venus: vaccinia inhibition (Venus reporter) | 330,000 compounds, 0.46% hits | Vaccinia virus Venus reporter expression, fluorescence | AID 720580 | Potency, µM (titrated, usually from 36.5 µM), usual class: inhibitors; calls by dose curve; tested in A549 cells; further: nearly all actives have a fitted effect of over 30% in size
Marburg entry inh: inhibitors of Marburg virus binding or cell entry | Potency, µM (series often up to 37.8 µM), hits mostly inhibitors | 300,000 compounds, 1.8% hits | Marburg virus pseudotyped entry inhibition, cell reporter; calls by dose curve; tested in HEK293 cells
Vaccinia mCherry: inhibitors of vaccinia virus infection (mCherry reporter signal); Vaccinia virus mCherry reporter infection, fluorescence; Potency, µM (highest dose often 36.5 µM), actives largely listed as inhibitors; 310,000 compounds, 0.63% hits; AID 720579; calls by dose curve; tested in A549 cells; further: nearly all actives have a fitted effect of over 35% in size
Lassa entry inh: Lassa virus entry inhibition | Lassa virus pseudotype entry inhibition, cell reporter | Potency, µM (top dose mostly 37.9 µM), actives largely listed as inhibitors | 300,000 compounds, 1.2% hits; calls by dose curve; tested in HEK293 cells; further: nearly all actives have a fitted effect of over 50% in size
Numbers stand for hits; – = inactive; ? = inconclusive; · = no result given; ! = not confirmed by another sample; [ ] = remark or other dose. Sampled rows, rich in hits. Any-hit rate of the full collection: about 4.6%.

SMILES	HCV inh	Vaccinia Venus	Marburg entry inh	Vaccinia mCherry	Lassa entry inh
COc1ccc(CCNC(=O)CSc2cn(CCNC(=O)c3c(F)cccc3F)c3ccccc23)cc1OC	·	–	–	–	–
Cc1ccc(-n2sc3ccccc3c2=O)cc1	?	–	3.16µM	–	?
Cc1cccc(N2CCN(C(=O)Cc3c(C(=O)O)c(C)cn3C)CC2)c1C	·	–	·	–	–
CCOC(=O)N/N=C\c1ccc([N+](=O)[O-])o1	?	?	–	–	–
C=CCc1cccc(Cl)c1OCCCNC1CCCC1	10µM	·	·	·	·
O=C(Nc1nc(-c2ccccc2)cs1)c1ccc(N2CCOCC2)c([N+](=O)[O-])c1	3.55µM	?	?	?	?
Cc1ccc(C)c(S(=O)(=O)N2CCN(Cc3ccc(O)c4ncccc34)CC2)c1	?	?	7.3µM	?	9.2µM
Cn1c(=NC(=O)CCl)sc2ccccc21	2µM	–	?	?	?
Cc1nc(N2CCC(C)CC2)c2oc3ccccc3c2n1	?	?	?	–[1.46 µM]	?
CN1C(=S)S[C@@H](N(O)C(=O)Nc2ccccc2)C1(C)C	·	·	–	·	·
CCN(CCCl)c1cc(CN(C)C)cc(NC(=O)c2ccc(C(=O)Nc3cc(CN(C)C)cc(N(CC)CCCl)c3)cc2)c1	1.4µM	2.8µM	?	1.3µM	?
COc1ccc(OCC(=O)Nc2ccc3c(c2)nc(CCN2CCN(c4ccccn4)CC2)n3C)cc1	·	–	·	–	·
O=C(COC(=O)c1ccccc1SCC(=O)NC1CCS(=O)(=O)C1)NC1CCS(=O)(=O)C1 (stereo not drawn)	–	–	?	–	–
NC(=O)CC(NC(=O)c1ccccc1)c1ccc(NCc2ccc(F)cc2)c([N+](=O)[O-])c1 (stereo not drawn)	–	–	·	?	·
CCC(=O)N1CCc2cc(CNC(=O)Cc3ccc(OC)c(OC)c3)ccc21	·	–	·	–	–
COc1ccc2[nH]c3c(c2c1)CCN1C(=O)C(CC(=O)NCCC2=CCCCC2)C[C@H](C(=O)N2CCCCC2)[C@@]31C (stereo partly drawn)	?	?	–	10µM	·
O=C(N/N=C/c1ccc(O)cc1)Nc1cccc2nsnc12	?	?	?	10µM	?
O=C1Nc2ccccc2O/C1=C\c1c(F)cccc1Cl	10µM	–	·	–	·
c1c2c(cc3sc(N4CCCCC4)nc13)OCO2	–	–	?	–	6.3µM
Cc1cccc(C)c1NC(=O)CSc1nc(-c2cccs2)cc(C(F)(F)F)n1	·	–	–	–	–
CCc1ccc(NC(=O)Cn2c(=O)n(Cc3nc(C)no3)c(=O)c3cc4c(cc32)OCO4)cc1	·	–	·	–	–
O=C1C2C3C=CC(C4CC34)C2C(=O)N1/N=C/c1ccc([N+](=O)[O-])o1 (stereo not drawn)	11µM	–	?	–	?
Cc1ccc(CNC(=O)c2ccc3c(c2)N(Cc2ccccc2F)C(=O)c2ccccc2S3(=O)=O)cc1	·	–	–	–	–
COc1ccc(OCCCC(=O)Nc2nccs2)cc1	–	–	–	–	–
C/C=C(/C(=C/C)c1ccc(O)cc1)c1ccc(O)cc1	–[8.37 µM]	–	–	–	26µM
SMILES	HCV inh	Vaccinia Venus	Marburg entry inh	Vaccinia mCherry	Lassa entry inh
Cc1ccc(Cl)cc1NC(=S)N(CCCN1CCN(C)CC1)Cc1cccs1	6.3µM	–	?	–	·
CCCN(CCC)c1nc2ccccc2n2c(C)nnc12	3.2µM	–	?	–	–
C=CCCC(=O)Nc1nc(C)c(-c2csc(Nc3cccc(OC)c3)n2)s1	6.3µM	?	·	?	·
CC(C)Oc1ccc2ccccc2c1CNC[C@H]1O[C@@H](n2cnc(C(N)=O)n2)[C@H](O)[C@@H]1O	5µM	–	·	–	·
COc1ccc(OC)c([C@@H]2C(C#N)=C(N)Oc3cc(C)[nH]c(=O)c32)c1	·	·	–	·	·
COc1ccccc1NC(=O)c1ccccc1-c1nc(-c2ccccc2OC)no1	–	·	11.6µM	·	?
CCCCC(=O)NC(c1ccccc1OC)c1ccc2cccnc2c1O (stereo not drawn)	2.2µM	–	·	7.9µM	·
CCOc1ccccc1N1CCN(CC(O)COC2CCCc3ccccc32)CC1 (stereo not drawn)	11µM	–	?	?	–
CC1C(=O)N(Cc2cn(CC3CCCCC3)nn2)CCS(=O)(=O)N1Cc1ccc(-c2ccc(Cl)cc2)cc1 (stereo not drawn)	·	11µM	·	?	·
Oc1ccc(COCc2ccccc2)c2cccnc12	5.01µM	?	?	–	?
COc1ccc(CNc2ncncc2-c2ccc3c(c2)OCO3)c(OC)c1	·	–	·	–	·
CC1=C(CCN2CCN(C3CCCC3)C(CCO)C2)C(C)(C)CCC1 (stereo not drawn)	?	–	?	–	–
CNc1nc(-c2ccc3c(c2)CCN3C(=O)c2ccccc2F)c(C)s1	?	–	?	–	–
COc1ccc(-c2onc(C)c2C)cc1S(=O)(=O)Nc1cccc(C#N)c1	·	–	·	?	–
Cc1nc(N2CCN(c3ccccc3)CC2)c2c3c(sc2n1)CCC3	·	·	–	·	·
S=C(NCc1ccco1)N/N=C/c1ccc(Cl)cc1	–	–	–	?	4.6µM
C=C(C)C1CC23C(=O)[C@]4(C(=O)c5ccccc5)C[C@@]5(C)CCC(CC2C1(C)C)(C4=O)[C@@]35OC (stereo partly drawn)	·	·	–	·	·
C[C@@H]1C=CCC(=O)N2[C@H](CC(=O)N[C@@H]1c1ccccc1)C[C@@H](C)[C@@H]2c1ccccc1	·	·	–	·	?
COc1ccccc1-c1nnc(NC(=O)c2ccc(S(=O)(=O)N3CCOCC3)cc2)o1	–	–	–	–	–
Cc1ccc(-n2nnnc2CNC(=O)c2ccc([N+](=O)[O-])o2)cc1C	22µM	?	?	?	?
O=C(O)c1cccc(-c2nc3ccccc3[nH]2)c1	–	–	0.35µM	–	1.4µM
Cc1csc(NC(=O)c2cccn2C)n1	–	–	–	–	?
Cc1cc(C)n(-c2ccc(C(=O)Nc3ccc(N4CCOCC4)cc3)cc2)n1	–	?	–	·	–
COc1ccc(NC(=O)N2CCc3c([nH]c4ccc(OC)cc34)C2c2ccc(OC)cc2)cc1 (stereo not drawn)	·	–	·	–	?
CC(C)[C@H](NC(=O)c1ccccc1)C(=O)Nc1cccc(S(=O)(=O)N2CCOCC2)c1	–	–	–	–	–
CCn1c([N+](=O)[O-])nc2c1c(=O)[nH]c(=O)n2C	11µM	·	?	·	18µM
COc1ccc(NC(=S)N/N=C2\CC(C)(C)Oc3ccc(O)cc32)cc1	?	·	–	·	–
C#CCN1C(=O)[C@]2(OCCC=C[C@@H]2C)c2cc(OC)ccc21	·	·	–	·	·
CCOC(=O)N1CCN(C(=O)CSCC(=O)Nc2nc(-c3ccc(-c4ccccc4)cc3)cs2)CC1	5.62µM	?	·	?	·
COc1ccc(C(=O)/C=C/c2ccc(N3CCCCC3)c([N+](=O)[O-])c2)c(OC)c1	–	?	–	11µM	?

High-throughput results from PubChem.
